ELG1 genotox: qHTS screen for small molecules that induce genotoxicity in human embryonic kidney (HEK293T) cells expressing luciferase-tagged ELG1. HEK293T ELG1-luciferase reporter, luminescence, 16 h. AID 504466, 2011. Potency, µM (top dose mostly 46 µM), usual class: activators. 330,000 compounds, 1.3% hits; further: nearly all actives have a fitted effect of over 60% in size
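Reporter readout depends on ELG1 protein level, which increases with genetic stress. After 16 hr compound exposure at 37 °C, luciferase activity was quantified using ONE-Glo.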
SW480 rerep: A quantitative high throughput screen for small molecules that induce DNA re-replication in SW480 colon adenocarcinoma cells; 340,000 compounds, 1.8% hits; SW480 DNA re-replication, Hoechst DNA content imaging, 48 h; Potency, µM (titrated, usually from 46.1 µM), usual class: activators; further: nearly all actives have a fitted effect of over 55% in size
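SW480 cells exposed to compounds for 48 hr at 37 C, 5% CO2, then Hoechst-stained 40 min. Nuclear DNA content imaged by fluorescence scanning (405 nm excitation, 500-530 nm emission); re-replication scored as increased high-intensity nuclei.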
ELG1 repair inh: qHTS screen for small molecules that inhibit ELG1-dependent DNA repair in human embryonic kidney (HEK293T) cells expressing luciferase-tagged ELG1; HEK293T ELG1-luciferase reporter, luminescence, 16 h; DNA damage induced by 5-fluorouridine; Potency, µM (titrated, usually from 46.1 µM), actives largely listed as inhibitors; 330,000 compounds, 2.3% hits; AID 504467, 2011; further: nearly all actives have a fitted effect of over 55% in size
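Reporter activity after DNA damage by 5-fluorouridine is monitored. Compound-treated cells incubate 16 hr at 37 °C, then ONE-Glo is added for 30 min before luminescence reading.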
AT treatment: qHTS Assay for Identifying a Potential Treatment of Ataxia-Telangiectasia. F2112 A-T fibroblasts, KAP-1 phosphorylation AlphaLISA; neocarzinostatin DNA damage 30 min before lysis. Potency, µM (highest dose often 57.5 µM), hits mostly activators. 320,000 compounds, 0.19% hits. AID 485349, 2010; further: nearly all actives have a fitted effect of over 45% in size
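ATM-like activity read as KAP-1 phosphorylation via AlphaLISA donor/acceptor antibody pairs after lysis and 6 hr at 25C. Cells were ATM-null patient fibroblasts (F2112, hTERT), dosed 60 min, then exposed to the DSB inducer NCS for 30 min.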
p53 reactivator: qHTS assay for re-activators of p53 using a Luc reporter; H1299 p53-A138V BP100-luciferase reporter, luminescence, 24 h; Potency, µM (doses to about 92.2 µM), usual class: activators; 320,000 compounds, 0.063% hits; AID 504706, 2011; further: nearly all actives have a fitted effect of over 45% in size
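H1299 (p53-null), stable ts p53-A138V + BP100-Luc; 1000 cells/well, Opti-MEM/10% FBS; cpd 4 pt, 1:5; 24 h, 37 deg C, 5% CO2; detection reagent 10 min RT; luminescence.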
MCF10A rereplic: A quantitative high throughput screen for small molecules that induce DNA re-replication in MCF 10a normal breast cells | AID 624296, 2012 | MCF 10A DNA re-replication, Hoechst nuclear intensity, 48 h | 350,000 compounds, 2.9% hits | Potency, µM (doses to about 46.1 µM), actives largely listed as activators; further: nearly all actives have a fitted effect of over 50% in size
A number is an active result; . = inactive; ? = inconclusive; / = no result shown; [ ] = dose if it differs, or a comment. An excerpt weighted towards active compounds, which were near 7.1% of everything screened. The call rests on the fitted dose curve; in most records, active means well fitted curve in the direction sought with a large enough effect; inconclusive means small, poorly fitted or top-dose-only effect, or another doubt; inactive means no such curve, though single readings can be large; an effect the other way counts as inactive or inconclusive.

SMILES | ELG1 genotox | SW480 rerep | ELG1 repair inh | AT treatment | p53 reactivator | MCF10A rereplic
O=C1NC(=S)N(Cc2ccco2)C(=O)/C1=C\c1cccs1 | . | / | . | . | . | /
O=C1NC(=O)N(c2ccccc2)C(=O)/C1=C\c1ccc2c3c(cccc13)CC2 | . | / | . | . | . | /
COc1ccc(/C=C/C=C2C(=O)NC(=S)NC2=O)cc1 | / | 16.4µM | / | / | / | 5.8µM
CCOC(=O)c1c(N)n(Cc2ccco2)c2nc3ccccc3nc12 | . | . | ? | . | . | .[0.0737 µM]
Cc1ccc(NC(=O)c2cn(CCC#N)nc2-c2ccc3c(c2)OCCO3)c([N+](=O)[O-])c1 | . | . | 18.4µM | . | . | .
COC(=O)C1=C(c2cc3ccccc3o2)C[C@@H]2CC[C@H]1N2C(=O)N1CCCCC1 | / | 11.6µM | / | / | / | ?
C=CC[C@]1(O)CCC2C3CCC4=CCCCC4C3CCC21C (stereo partly specified) | / | . | / | / | / | 18.8µM
O=S(=O)(c1ccccc1C(F)(F)F)N1CCN(c2ncnc3sccc23)CC1 | . | . | 16.4µM | . | . | ?
CCN1/C(=C\C=C\C2=[N+](CC)c3ccccc3C2(C)C)C(C)(C)c2ccccc21 | . | ? | 2.31µM | . | . | ?
CCC(=O)Nc1ccc(C(=O)OCc2ccccc2Cl)cc1 | . | . | ? | . | . | ?
Cc1ccc2c(c1)C1CN(C)CCC1N2C(=O)c1ccccc1NS(=O)(=O)c1cccc(C(F)(F)F)c1 (stereo unspecified) | . | . | . | . | . | ?
CCC(C)(C)NC(=O)Cn1c(=O)oc2cc(S(=O)(=O)N3CC(C)CC(C)C3)ccc21 (stereo unspecified) | .[9.26 µM] | . | . | . | . | ?
Nc1c(C(=O)NCc2ccco2)c2nc3ccccc3nc2n1Cc1ccc(F)cc1 | . | ? | ? | ? | . | 3.66µM
C[C@@]12CC[C@H]3[C@@H](CC[C@@H]4C[C@H]5S[C@H]5C[C@]43C)[C@H]1CC[C@H]2O | / | . | / | / | / | .
Cn1cc(/C=C(\C(=O)O)C(C(=O)O)=C2CCCCC2)c2ccccc21 | . | . | . | . | . | .
COC(=O)c1ccccc1C(=O)c1ccc(OCCN2CCCCC2)cc1 | / | . | / | / | / | ?
Nc1c(C(=O)NCc2ccco2)c2nc3ccccc3nc2n1CCN1CCOCC1 | . | 5.17µM | ? | . | . | 16.4µM
COc1ccc(CNc2oc(-c3cccc4ccccc34)nc2P(=O)(OC)OC)cc1 | . | 18.4µM | ? | . | . | 20.6µM
CSc1cccc(CNC(=O)C2CCC(=O)N(Cc3cccc(C(F)(F)F)c3)C2)c1 (stereo unspecified) | ? | . | ? | . | . | .
CCOP(=O)(OCC)C(Nc1cccc([N+](=O)[O-])c1)c1ccc(OC)cc1 (stereo unspecified) | . | . | ? | . | . | .
NS(=O)(=O)c1cc(C2(O)NC(=O)c3ccccc32)ccc1Cl (stereo unspecified) | . | . | . | . | . | .
Cc1nccc2c1[nH]c1ccc(Br)cc12 | . | . | . | . | . | .
Cc1ccc(N2CCN(C(=O)c3cn(CC4CCCCC4)nn3)C(C)C2)cc1 (stereo unspecified) | / | . | / | / | / | 20.6µM
CCOC(=O)c1c(-n2c(C)cc(C=C3C(=O)NC(=S)NC3=O)c2C)sc2c1CCCC2 | . | ? | ? | . | . | 18.4µM
CCCOP(=O)(OCCC)c1nc(-c2ccccc2)oc1NCc1ccccc1 | . | 14.6µM | ? | . | . | ?
SMILES | ELG1 genotox | SW480 rerep | ELG1 repair inh | AT treatment | p53 reactivator | MCF10A rereplic
COc1cc2nc(CN3CC=C(c4ccccc4)CC3)[nH]c(=O)c2cc1OC | / | ? | / | / | / | 2.91µM
COc1ccc(S(=O)(=O)N2c3ccc(F)cc3CCC2C)cc1 (stereo unspecified) | / | ? | / | / | / | 0.92µM
CCOC(=O)C/C(C)=N/NC(=O)COc1ccccc1C | . | . | . | . | . | ?
CCCOP(=O)(c1ccc(N(C)C)cc1)C(O)c1ccc(Cl)cc1Cl (stereo unspecified) | . | . | ? | . | . | .
CC1CC(C)CN(S(=O)(=O)c2ccc3c(c2)oc(=O)n3CC(=O)NCc2cccnc2)C1 (stereo unspecified) | . | . | 3.66µM | . | . | .
Clc1ccccc1CN1CCN(c2ccccc2)CC1 | . | ? | . | . | . | ?
CC(=O)N1C[C@H](O)C[C@H]1C(=O)O | . | . | . | ? | . | .
O=C(CCn1c(=O)oc2ccccc21)N1CCN(C(c2ccccc2)c2ccccc2)CC1 | . | . | 13µM | . | . | ?
Oc1c(Br)cc(Br)cc1Oc1ccc(Br)cc1Br | . | . | . | ? | . | 5.8µM
O=C(c1ccco1)N1CCN(C(=O)c2ccc(COc3ccc(Cl)cc3Cl)o2)CC1 | / | . | / | / | / | 20.6µM
O=C1NC(=O)C2(Cc3ccccc3N3CCCC32)C(=O)N1c1ccc(Cl)cc1 (stereo unspecified) | . | . | . | . | . | 20.6µM
